The source of these data is PubChem BioAssay (Tox21).

Structures are written as SMILES. Results filed as inconclusive are left out. A structure can be active in one record and inactive in another. Activity calls are given as the source filed them. Unless noted, calls follow the shape of the full dose curve.

A short description of experiment [1]: Nuclear factor erythroid 2-related factor 2/antioxidant responsive element (Nrf2/ARE) small molecule agonists: qHTS cell viability counter screen in human keratinocytes (AID 1919968; active = well fitted curve in the direction sought with a large enough effect in the repeat runs; an effect the other way counts as inactive or inconclusive; also: nearly all actives have a fitted effect of over 55% in size; also: potency is read from the fitted curve at half-maximal effect). Put shortly: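 Seed 1,500 KeratinoSens cells per well, then incubate 5 h at 37 C/5% CO2. Add compounds in DMSO and incubate 23 h. Add CellTiter-Fluor, wait 1 h and read fluorescence.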

Experiment [2] deals with Gonadotropin-releasing hormone receptor (Homo sapiens) (UniProt P30968). Kind of experiment: Human gonadotropin-releasing hormone receptor (GnRHR) small molecule agonists, calcium flux assay in GnRHR-HEK293 cells (AID 1920063). Also: nearly all actives have a fitted effect of over 35% in size. Put shortly: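 Cells: HEK293 stably expressing human GnRHR. Steps: overnight (18 h) culture, 1 h calcium dye loading at 37 C, compound addition, kinetic fluorescence read at 480/540 nm. Each compound tested at 15 concentrations in triplicate.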

Experiment [3] is described as follows: p53 small molecule agonists, cell-based qHTS assay with human liver microsomes (AID 1963577).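 Also: p53 response element beta-lactamase reporter cells with liver microsomes plus NADPH.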 A digest of the protocol: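 With metabolic activation: human liver microsomes (0.5 mg/mL final) plus NADPH (0.5 mg/mL final) added alongside compounds to p53RE-bla cells; 16 h 37 C exposure; beta-lactamase read by LiveBLAzer fluorescence.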
Background: qHTS replaces the single test concentration by a dilution series.

A short description of experiment [4]: p53 small molecule agonists, cell-based qHTS assay with rat liver microsomes (AID 1963578). A digest of the protocol:
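Metabolic activation by rat liver microsomes and NADPH, each 0.5 mg/mL final, added right after compounds to p53RE-bla reporter cells (4,000/well, plated 5 h earlier). 16 h at 37 C, then LiveBLAzer substrate for 2 h at room temperature in the dark; fluorescence read-out.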

Experiment [5] in a line: p53 small molecule agonists, cell-based qHTS assay with human liver microsomes: qHTS cell viability counter screen (AID 1963579). Also: nearly all actives have a fitted effect of over 45% in size. Also: potency is read from the fitted curve at half-maximal effect. A digest of the protocol: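 Metabolic activation used human liver microsomes and NADPH, both 0.5 mg/mL final, over 16 hours at 37 C on p53RE-bla cells (4,000/well). Cytotoxicity measured by CellTiter-Glo luminescence, 30 min at room temperature.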

The nature of experiment [6]: p53 small molecule agonists, cell-based qHTS assay with rat liver microsomes: qHTS cell viability counter screen (AID 1963580). Also: nearly all actives have a fitted effect of over 45% in size. Also: potency is read from the fitted curve at half-maximal effect. Put shortly: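 Viability is assessed in parallel with the p53 reporter read: HCT-116 p53RE-bla cells receive compounds plus rat microsomes and NADPH (0.5 mg/mL final apiece), incubate 16 h at 37 C, and then CellTiter-Glo luminescence is recorded.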

A short description of experiment [7]: p53 small molecule agonists, cell-based qHTS assay: qHTS cell viability counter screen (AID 1963581). Also: nearly all actives have a fitted effect of over 45% in size. Also: potency is read from the fitted curve at half-maximal effect. Put shortly:
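Cells: HCT-116 with p53 response element-driven beta-lactamase. Treatment: 16 h, 37 C, compounds in DMSO. Read: CellTiter-Glo luminescence after 30 min RT.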

Experiment [8] can be described thus: p53 small molecule agonists, cell-based qHTS assay (AID 1963582; active = well fitted activation curve with a large enough effect in the signal ratio in the repeat runs, not every such curve was filed as active; the % refers to the signal ratio). A digest of the protocol: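 Quantitative HTS in p53RE-bla cells: after a 5 h settling period, compounds delivered in DMSO were left on cells for 16 h at 37 C, and reporter induction was measured as fluorescence following 2 h substrate loading.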
For experiment [9], the target named is 5-hydroxytryptamine receptor 2A (Homo sapiens) (UniProt P28223). Kind of experiment: 5-hydroxytryptamine receptor 2A (HTR2A) small molecule agonists, cell-based qHTS assay (AID 1963587). Also: nearly all actives have a fitted effect of over 30% in size. Also: potency is read from the fitted curve at half-maximal effect. Put shortly:
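CHO cells stably expressing human HTR2A, plated 18 h, loaded with calcium dye 1 h at 37 C. Agonist mode: compounds added and intracellular calcium fluorescence recorded kinetically for 2 min at 1 sec intervals.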

The target in experiment [10] is Muscarinic acetylcholine receptor M1 (Homo sapiens) (UniProt P11229). As to the kind of experiment: Cholinergic receptor muscarinic 1 (CHRM1) small molecule antagonists, cell-based qHTS assay (AID 1963588). Also: nearly all actives have a fitted effect of over 40% in size. A digest of the protocol: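 CHRM1-CHO calcium-flux assay, antagonist mode. Cells were seeded 18 h, dye-loaded 1 h at 37 C and given compound for 5 min at RT, then acetylcholine was added at 50nM. FDSS fluorescence was read 3 min; 15 concentrations, three runs.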

Experiment [11] has the same target. As to the kind of experiment: Cholinergic receptor muscarinic 1 (CHRM1) small molecule agonists, cell-based qHTS assay (AID 1963589). Also: nearly all actives have a fitted effect of over 35% in size. Also: potency is read from the fitted curve at half-maximal effect. Put shortly:
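Agonist-mode qHTS in CHO cells stably carrying human muscarinic M1. Intracellular calcium is tracked by fluorescence every second after compound transfer; each compound runs at 15 concentrations in three independent runs.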

A short description of experiment [12]: cAMP Responsive Elements (CRE) small molecule agonists, cell-based qHTS assay (AID 1963590). A digest of the protocol:
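Agonist mode qHTS in CRE-bla HEK 293T cells: compounds dosed from DMSO for 3 h at 37 C/5% CO2, followed by LiveBLAzer B/G FRET substrate for 2 h at room temperature.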

Experiment [13] is described as follows: cAMP Responsive Elements (CRE) small molecule antagonists, cell-based qHTS assay (AID 1963591; active = well fitted inhibition curve with a large enough effect in the signal ratio in the repeat runs, not every such curve was filed as active; the % refers to the signal ratio). A digest of the protocol:
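Antagonist mode: test compounds are co-incubated with the adenylyl cyclase activator NKH477 (0.25 uM final) on CRE-bla HEK293T cells for 3 h at 37 °C, followed by LiveBLAzer substrate loading.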

Experiment [14] concerns the target Beta-2 adrenergic receptor (Homo sapiens) (UniProt P07550). Kind of experiment: Adrenergic beta2 receptor (ADRB2) small molecule antagonists, cell-based qHTS assay (AID 1963592). Also: series mostly up to about 92 µM; nearly all actives have a fitted effect of over 50% in size. A digest of the protocol:
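Cells (CHO, stable ADRB2 overexpression) incubated 18-20hr at 37C; compounds added from DMSO; agonist mix (1nM isoproterenol, 100uM IBMX, 25uM Ro-20-1724) added; 0.5hr RT; d2-cAMP and anti-cAMP-cryptate added; 1hr RT; 665/615 nm read.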

For experiment [15] the target is unchanged. As to the kind of experiment: Adrenergic beta2 receptor (ADRB2) small molecule agonists, cell-based qHTS assay (AID 1963593).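 Also: CHO cells stably overexpressing human ADRB2.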 Put shortly:
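CHO cells stably over-expressing ADRB2 were plated overnight at 37C, then dosed with compounds plus a stimulation mix containing 100uM IBMX and 25uM Ro-20-1724 for 0.5hr at room temperature. cAMP was measured by HTRF competition, 1hr.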

The target in experiment [16] is D(2) dopamine receptor (Homo sapiens) (UniProt P14416). Kind of experiment: Dopamine D2 receptor (DRD2) small molecule agonists, cell-based qHTS assay (AID 1963594). Also: nearly all actives have a fitted effect of over 35% in size. A digest of the protocol:
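HEK293 cells stably expressing human DRD2, pre-treated with PDE inhibitor Ro20-1724 (0.1 mM final) and compound 10 min at room temperature, then stimulated with NKH477 (200nM […]) for 30 min. cAMP read by HTRF (665/620 nm).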

For experiment [17] the target is unchanged. Kind of experiment: Dopamine D2 receptor (DRD2) small molecule antagonists, cell-based qHTS assay (AID 1963595; active = well fitted inhibition curve with a large enough effect in the signal ratio in the repeat runs, with a control signal flat; the % refers to the signal ratio). Put shortly:
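HTRF cAMP read-out at 665 and 620 nm emission (340 nm excitation). Antagonist mode: compounds were tested against 12 nM quinpirole in DRD2-HEK293 cells, with 200 nM NKH477 raising cAMP and 0.1 mM Ro20-1724 blocking its breakdown.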

The target in experiment [18] is KiSS-1 receptor (Homo sapiens) (UniProt Q969F8). As to the kind of experiment: Human kisspeptin (KISS1R) small molecule agonists, calcium flux assay in KISS1R-HEK293 cells (AID 1920064; active = well fitted curve in the direction sought with a large enough effect in the repeat runs; an effect the other way counts as inactive or inconclusive). A digest of the protocol: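 Cells plated and incubated 18 h; dye added, 1 h at 37 C; compounds in DMSO pinned in; signal read at 480/540 nm every second for 3 min. Each compound tested at 15 concentrations in triplicate.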

A short description of experiment [19]: G protein-coupled receptor (GPCR) small molecule agonists, calcium flux assay: HEK293 wild type cell line counter screen (AID 1920065). Put shortly:
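Counter-screen of the Tox21 10K library for non-specific calcium release: dye-loaded cells received compounds in DMSO and were monitored by kinetic fluorescence (480/540 nm, 3 min). Fifteen concentrations, run in triplicate.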
(In general: Calcium assays in cells follow changes in intracellular calcium, usually with a dye or a luminescent sensor.)

Experiment [20] has as its target 5-hydroxytryptamine receptor 2A (Homo sapiens) (UniProt P28223). As to the kind of experiment: 5-hydroxytryptamine receptor 2A (HTR2A) small molecule antagonists, cell-based qHTS assay (AID 1963586). Also: nearly all actives have a fitted effect of over 45% in size. Also: potency is read from the fitted curve at half-maximal effect. A digest of the protocol: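 Antagonist-mode intracellular calcium assay: DOI (4 nM) added after 5 min compound pre-incubation at room temperature to dye-loaded HTR2A-CHO cells. Fluorescence followed for 3 min, sampled every second.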

Chain of 5-hydroxytryptamine receptor 2A (Homo sapiens) (P28223 whole entry, looked up): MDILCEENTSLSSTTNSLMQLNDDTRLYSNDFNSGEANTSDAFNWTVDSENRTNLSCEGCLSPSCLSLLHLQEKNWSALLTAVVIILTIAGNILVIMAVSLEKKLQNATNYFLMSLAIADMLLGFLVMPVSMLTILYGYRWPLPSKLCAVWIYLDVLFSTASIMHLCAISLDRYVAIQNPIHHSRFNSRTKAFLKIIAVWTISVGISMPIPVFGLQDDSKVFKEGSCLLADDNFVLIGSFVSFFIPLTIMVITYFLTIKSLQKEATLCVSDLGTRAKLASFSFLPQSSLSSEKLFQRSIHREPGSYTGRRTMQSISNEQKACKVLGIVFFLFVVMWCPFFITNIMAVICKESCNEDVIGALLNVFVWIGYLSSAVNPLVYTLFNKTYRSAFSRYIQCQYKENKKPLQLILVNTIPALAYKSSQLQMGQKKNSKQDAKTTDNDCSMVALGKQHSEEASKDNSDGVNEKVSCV
Chain of Muscarinic acetylcholine receptor M1 (Homo sapiens) (P11229 whole entry, looked up): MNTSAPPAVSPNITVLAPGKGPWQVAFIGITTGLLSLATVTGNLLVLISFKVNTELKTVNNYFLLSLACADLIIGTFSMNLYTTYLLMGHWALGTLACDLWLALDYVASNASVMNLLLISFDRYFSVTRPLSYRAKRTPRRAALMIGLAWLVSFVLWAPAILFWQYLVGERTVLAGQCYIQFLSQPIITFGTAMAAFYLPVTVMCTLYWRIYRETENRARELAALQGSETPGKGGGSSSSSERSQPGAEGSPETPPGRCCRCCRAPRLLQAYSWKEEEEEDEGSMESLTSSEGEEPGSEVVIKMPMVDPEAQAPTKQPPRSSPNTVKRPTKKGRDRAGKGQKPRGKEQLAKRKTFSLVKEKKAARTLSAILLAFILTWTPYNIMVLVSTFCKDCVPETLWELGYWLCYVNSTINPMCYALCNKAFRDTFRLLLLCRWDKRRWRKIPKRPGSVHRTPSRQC
Chain of Beta-2 adrenergic receptor (Homo sapiens) (P07550 whole entry, looked up): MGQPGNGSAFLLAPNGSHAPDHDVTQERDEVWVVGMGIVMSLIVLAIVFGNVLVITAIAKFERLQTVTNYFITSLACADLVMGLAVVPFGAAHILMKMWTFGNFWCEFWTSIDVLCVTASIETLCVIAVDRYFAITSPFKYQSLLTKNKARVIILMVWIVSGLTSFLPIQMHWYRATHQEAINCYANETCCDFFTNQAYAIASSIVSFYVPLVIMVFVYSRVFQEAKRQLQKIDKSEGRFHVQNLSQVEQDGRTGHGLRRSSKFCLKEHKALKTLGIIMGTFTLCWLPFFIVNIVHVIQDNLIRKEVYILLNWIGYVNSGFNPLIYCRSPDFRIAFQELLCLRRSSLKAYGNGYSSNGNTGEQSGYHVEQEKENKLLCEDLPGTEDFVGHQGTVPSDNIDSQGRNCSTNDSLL
Chain of KiSS-1 receptor (Homo sapiens) (Q969F8 whole entry, looked up): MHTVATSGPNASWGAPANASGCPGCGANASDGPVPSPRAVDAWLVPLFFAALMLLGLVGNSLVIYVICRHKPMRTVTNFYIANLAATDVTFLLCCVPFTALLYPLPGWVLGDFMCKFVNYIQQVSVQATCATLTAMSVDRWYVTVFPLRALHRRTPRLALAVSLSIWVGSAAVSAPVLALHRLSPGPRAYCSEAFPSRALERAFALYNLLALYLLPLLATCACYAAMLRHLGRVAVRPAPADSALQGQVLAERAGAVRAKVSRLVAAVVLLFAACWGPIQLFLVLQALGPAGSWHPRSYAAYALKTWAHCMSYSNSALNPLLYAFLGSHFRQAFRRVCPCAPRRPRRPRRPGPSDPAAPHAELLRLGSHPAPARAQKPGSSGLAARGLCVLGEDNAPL
Chain of D(2) dopamine receptor (Homo sapiens) (P14416 whole entry, looked up): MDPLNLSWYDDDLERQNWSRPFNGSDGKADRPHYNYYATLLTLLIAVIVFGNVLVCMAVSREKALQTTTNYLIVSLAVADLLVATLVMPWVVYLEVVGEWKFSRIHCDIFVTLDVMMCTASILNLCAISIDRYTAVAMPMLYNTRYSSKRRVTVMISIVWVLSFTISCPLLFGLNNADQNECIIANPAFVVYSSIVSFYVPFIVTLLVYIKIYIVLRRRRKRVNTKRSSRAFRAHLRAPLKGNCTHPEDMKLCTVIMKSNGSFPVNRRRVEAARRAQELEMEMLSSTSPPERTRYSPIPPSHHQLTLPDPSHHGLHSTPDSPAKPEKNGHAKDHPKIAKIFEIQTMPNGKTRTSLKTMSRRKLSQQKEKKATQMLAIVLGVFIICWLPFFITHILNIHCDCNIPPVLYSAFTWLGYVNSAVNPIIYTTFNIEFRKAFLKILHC
Chain of Gonadotropin-releasing hormone receptor (Homo sapiens) (P30968 whole entry, looked up): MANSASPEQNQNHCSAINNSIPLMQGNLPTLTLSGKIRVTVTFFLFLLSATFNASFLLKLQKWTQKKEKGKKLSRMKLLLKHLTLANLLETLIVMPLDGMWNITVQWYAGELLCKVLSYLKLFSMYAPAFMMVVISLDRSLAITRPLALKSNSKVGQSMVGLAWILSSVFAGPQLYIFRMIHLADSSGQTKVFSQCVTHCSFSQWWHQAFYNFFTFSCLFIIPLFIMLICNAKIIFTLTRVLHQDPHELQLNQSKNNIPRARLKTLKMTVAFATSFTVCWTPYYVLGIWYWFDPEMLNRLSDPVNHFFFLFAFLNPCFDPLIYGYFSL

On to `Cc1cnc[nH]1`, for which the Potency entry in experiment [1], in experiment [2], in experiment [3], in experiment [4], in [5] and in [6] was “inactive” in each case. For the same molecule, the Potency result in experiment [7], in [8], in [9], in [10], in [11] and in experiment [12] was “inactive” throughout. For the same molecule, the Potency result in [13], in [14], in experiment [15], in [16] and in experiment [17] was “inactive” in each case.
Consider `COc1ccc2c3c1O[C@H]1[C@H](O)CC[C@H]4[C@@H](C2)N(C)CC[C@@]341`, for which the Potency entry in experiment [1], in [18], in [19], in experiment [3], in [4] and in [5] was “inactive” in each case. Besides, the Potency entry in experiment [7], in experiment [8], in experiment [20], in experiment [9], in experiment [10] and in experiment [11] was “inactive” throughout. Further, the Potency entry in experiment [12], in experiment [13], in experiment [14], in experiment [15] and in [16] was “inactive” each time.
Take `OCC(O)CCl` (configuration not stated): the Potency result in experiment [1], in experiment [18], in [19], in experiment [3], in experiment [4] and in experiment [5] was “inactive” in each case. Besides, the Potency entry in experiment [6], in experiment [7], in experiment [8], in [20], in [9] and in experiment [10] was “inactive” in each case. The Potency result in experiment [11], in experiment [12], in experiment [13], in experiment [14], in experiment [16] and in [17] was “inactive” in each case.
For `ClCC(Cl)(Cl)Cl`, the Potency result in experiment [1], in experiment [18], in experiment [19], in experiment [3], in experiment [4] and in experiment [5] was “inactive” throughout. Also, the Potency result in experiment [6], in experiment [7], in experiment [8], in experiment [20], in [9] and in experiment [10] was “inactive” throughout. Further, the Potency entry in experiment [12], in experiment [13], in experiment [14], in [16] and in experiment [17] was “inactive” throughout.
With `COc1cc2c(cc1OC)[C@@]13CCN4CC5=CCO[C@H]6CC(=O)N2[C@H]1[C@H]6[C@H]5C[C@H]43`, the Potency result in experiment [1], in [18], in experiment [19], in experiment [3], in experiment [4] and in experiment [5] was “inactive” throughout. The Potency result in [6], in experiment [7], in experiment [8], in experiment [20], in experiment [9] and in experiment [10] was “inactive” each time. The Potency entry in experiment [11], in experiment [12], in experiment [13], in experiment [14], in [16] and in experiment [17] was “inactive” each time.
For the molecule `CC(C)(C)CC(C)(C)c1ccc(O)cc1`, the Potency in experiment [1] was 27.3 µM (active); in [5], 16.2 µM (active) and inactive; in experiment [6], 37.4 µM (active) and inactive; in [7] it was 43.2 µM (active); in experiment [20] it was 18.8 µM (active) and inactive; in [9] it was 34.7 µM (active). Moreover, the Potency in experiment [11] is 49 µM (active) and inactive. In addition, the Potency entry in experiment [18], in experiment [19], in experiment [3], in [4], in [14] and in experiment [16] was “inactive” each time.
On to `CN(C)CCc1c[nH]c2cccc(OP(=O)(O)O)c12`, for which the Potency result in experiment [1], in [2], in experiment [3], in [4], in experiment [5] and in [6] was “inactive” each time. In addition, the Potency entry in experiment [7], in [8], in [10], in experiment [11], in experiment [12] and in experiment [13] was “inactive” throughout. The Potency entry in experiment [14], in experiment [15] and in [16] was “inactive” in each case. In addition, the Potency in experiment [20] was 73.5 nM (active); in experiment [9], 0.0855 µM (active).
